Screens from PubChem BioAssay.
CRFBP-R2 block: antagonists of CRF-binding protein/CRF-R2 receptor complex | HEK293 CRF-R2/CRF-BP, CRF-induced calcium fluorescence | inhibition, % at 11.8 µM | 350,000 compounds, 0.59% hits;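 active = inhibition of the ligand-induced calcium signal above about 50% at the single tested concentration, limit read from the data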
CRFBP-R2 agonist: CRF-BP/CRF-R2 complex agonism. HEK293 CRF-R2/CRF-BP, calcium dye fluorescence (FLIPR); percent of saturating CRF peptide response. activation, % at 13.2 µM. 350,000 compounds, 0.46% hits;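 active = activation of at least 50%, plus an integration ratio under a set limit after plate pattern correction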;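 also: plate controls were neutral control wells without compound for no effect and CRF at EC100 for full effect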
MEKK2 WT-MEK5: raises or lowers MEK5 binding to wildtype human MEKK2 PB1 domain; bead flow cytometry, Alexa488-MEK5 binding to MEKK2 WT; actives lie on both sides; binding response (% of control), % at 10 µM; 290,000 compounds, 1.1% hits; AID 1531; in the data active = binding response below about 67% or above about 130%
ABCB6 inh MLPCN: blocks the human ABCB6 transporter; Q9NP58; 360,000 compounds, 0.19% hits; fluorescence ratio to DMSO, % at 10 µM; AID 602162; K562-ABCB6 porphyrin accumulation, flow cytometry, 1 h; hits give low values;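 active = fluorescence ratio to DMSO below 75%, the collection mean minus 3 SD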;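 also: signal is porphyrin accumulated inside mitochondria; 100% equals median channel fluorescence of DMSO control wells; lower ratio means ABCB6 inhibition with less porphyrin fluorescence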
MEKK2mut PB1 HTS: signal of MEK5 binding to mutant human MEKK2 PB1 domain; AID 1530; 290,000 compounds, 0.35% hits; percent response, % at 10 µM; bead flow cytometry, Alexa488-MEK5 binding to MEKK2 mutant; in the data active = percent response above about 24%, passing the limit was not always enough
MEKK3 PB1 HTS: MEKK3-MEK5 PB1 interaction, increase or decrease; binding response (% of control), % at 10 µM; Q99759; 290,000 compounds, 1.4% hits; bead-based flow cytometry, Alexa488-MEK5 binding to MEKK3; actives lie on both sides; 0 = blocked by unlabeled MEK5, 100 = vehicle; AID 1529;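 active = binding response more than 3 SD above or below the average of its plate-row segment, actives on both sides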;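 also: Alexa488 bead fluorescence after subtracting the streptavidin-only scavenger bead signal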
Target sequence (Q99759 whole entry, looked up): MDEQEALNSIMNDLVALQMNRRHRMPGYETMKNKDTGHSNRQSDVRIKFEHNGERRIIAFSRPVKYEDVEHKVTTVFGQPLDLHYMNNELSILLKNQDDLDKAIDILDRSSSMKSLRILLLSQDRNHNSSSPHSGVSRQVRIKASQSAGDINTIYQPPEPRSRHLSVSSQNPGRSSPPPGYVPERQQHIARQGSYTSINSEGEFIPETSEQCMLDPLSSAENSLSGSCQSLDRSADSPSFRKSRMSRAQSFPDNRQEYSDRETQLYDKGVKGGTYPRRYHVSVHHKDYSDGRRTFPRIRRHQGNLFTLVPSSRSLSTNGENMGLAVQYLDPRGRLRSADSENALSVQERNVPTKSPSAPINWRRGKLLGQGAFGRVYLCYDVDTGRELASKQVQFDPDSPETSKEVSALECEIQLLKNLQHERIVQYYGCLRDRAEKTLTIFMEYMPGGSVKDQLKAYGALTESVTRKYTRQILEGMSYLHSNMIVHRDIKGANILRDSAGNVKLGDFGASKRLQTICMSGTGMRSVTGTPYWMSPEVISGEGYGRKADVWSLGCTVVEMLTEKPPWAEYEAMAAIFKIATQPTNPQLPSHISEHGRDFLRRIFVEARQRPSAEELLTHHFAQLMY
The depositor's hits bear a star. Only some compounds are listed: those with a hit (about 2.9% of all), similar ones and a draw of the others.

Results for N#CCc1ccc(NS(=O)(=O)c2cccs2)cc1 ?
CRFBP-R2 block: 112*; CRFBP-R2 agonist: 0; MEKK2 WT-MEK5: 98; ABCB6 inh MLPCN: 94; MEKK2mut PB1 HTS: 2; MEKK3 PB1 HTS: 99

How did O=C(O)c1ccc2c3c(cccc13)C(=O)N(c1ccccc1)C2=O do in these assays?
CRFBP-R2 block: -5; CRFBP-R2 agonist: 4; MEKK2 WT-MEK5: 97; ABCB6 inh MLPCN: 107; MEKK2mut PB1 HTS: -5; MEKK3 PB1 HTS: 96

What do the screens show for `CCCCN(CC)CCNC(=O)c1cc2cc3ccc(Cl)cc3nc2o1`?
CRFBP-R2 block: -10; CRFBP-R2 agonist: -1; MEKK2 WT-MEK5: 112; ABCB6 inh MLPCN: inactive; MEKK2mut PB1 HTS: 12; MEKK3 PB1 HTS: 101

How did CC(=O)C1=CCC(c2ccccc2)N(S(=O)(=O)c2cccc(C)c2)C1 (stereo not drawn) do in these assays?
ABCB6 inh MLPCN: 95

Results for C(=C\c1ccccc1)/CSc1nnc(-c2ccccc2)n1Cc1ccco1 ?
CRFBP-R2 block: 62*; CRFBP-R2 agonist: -4; MEKK2 WT-MEK5: 96; ABCB6 inh MLPCN: 114; MEKK2mut PB1 HTS: -1; MEKK3 PB1 HTS: 101

How did CCOC(=O)/C(C(=Nc1ccccc1)Nc1ccccc1)=C(\C)O do in these assays?
CRFBP-R2 block: -2; CRFBP-R2 agonist: -1; MEKK2 WT-MEK5: 108; ABCB6 inh MLPCN: 102; MEKK2mut PB1 HTS: 4; MEKK3 PB1 HTS: 102

How did COc1ccc2c(c1)/C(=C/c1cc(OC)c(OC)c(OC)c1)C(=O)N2 do in these assays?
CRFBP-R2 block: 106*; CRFBP-R2 agonist: -3; ABCB6 inh MLPCN: inactive

Results for Cc1cc(C(F)F)nn1CC(=O)Nc1cc([N+](=O)[O-])ccc1F ?
CRFBP-R2 block: 5; CRFBP-R2 agonist: -2; MEKK2 WT-MEK5: 96; ABCB6 inh MLPCN: 96; MEKK2mut PB1 HTS: -1; MEKK3 PB1 HTS: 97

Results for CCOc1ccc(C(=O)NCC(=O)OCC(=O)N(C)CC(=O)Nc2ccccc2CC)cc1OCC ?
CRFBP-R2 block: -9; CRFBP-R2 agonist: 1; ABCB6 inh MLPCN: 96

Results for CN1C(C(=O)Nc2ccc(OC(F)(F)F)cc2)=CC(c2ccc3c(c2)OCO3)=NS1(=O)=O ?
CRFBP-R2 block: -28; CRFBP-R2 agonist: 1; MEKK2 WT-MEK5: 93; ABCB6 inh MLPCN: 98; MEKK2mut PB1 HTS: -5; MEKK3 PB1 HTS: 96

What do the screens show for `O=C(Nc1nnc(S(=O)(=O)N2CCCCC2)s1)c1ccc(Cl)cc1`?
CRFBP-R2 block: 71*; CRFBP-R2 agonist: 13; MEKK2 WT-MEK5: 97; ABCB6 inh MLPCN: 95; MEKK2mut PB1 HTS: 0; MEKK3 PB1 HTS: 101

What do the screens show for `COc1ccc(NC(=O)COC(=O)C2CC(=O)N(CCc3ccc(OC)c(OC)c3)C2)cc1Cl` (stereo not drawn)?
CRFBP-R2 block: 1; CRFBP-R2 agonist: -1; ABCB6 inh MLPCN: 99

Results for O=C(CCC(=O)N1CCOc2ccccc21)NC1CCCCCC1 ?
CRFBP-R2 block: 74*; CRFBP-R2 agonist: 0; MEKK2 WT-MEK5: 102; ABCB6 inh MLPCN: 93; MEKK2mut PB1 HTS: 2; MEKK3 PB1 HTS: 98

What do the screens show for `Cc1nn(C(C)C(=O)NCCCN2CCCCCC2)c(=O)c2cc3sccc3n12` (stereo not drawn)?
CRFBP-R2 block: 5; CRFBP-R2 agonist: 1; MEKK2 WT-MEK5: 144*; ABCB6 inh MLPCN: 103; MEKK2mut PB1 HTS: 15; MEKK3 PB1 HTS: 108

Results for CC(=O)N1c2ccc(S(=O)(=O)N(C)CC(=O)NC3CCCC3)cc2CC1C (stereo not drawn) ?
CRFBP-R2 block: 63*; CRFBP-R2 agonist: 2; MEKK2 WT-MEK5: 99; ABCB6 inh MLPCN: 107; MEKK2mut PB1 HTS: -3; MEKK3 PB1 HTS: 95

What do the screens show for `CSCCC(NC(=O)c1ccc(Cl)cc1Cl)C(=O)N(C)Cc1nc2ccccc2c(=O)[nH]1` (stereo not drawn)?
CRFBP-R2 block: 9; CRFBP-R2 agonist: -2; ABCB6 inh MLPCN: 98
